PubChem BioAssay AID624171 (National Center for Advancing Translational Sciences (NCATS), 2012)
Screen size: about 410,000 compounds; about 1,200 (0.29%) were called active. Not shown: some 2% with an inconclusive outcome. The sample holds actives, similar compounds and a random draw of the others, so the mix is not that of the screen. The call rests on the fitted dose curve; in most records, active means well fitted activation curve with a large enough effect; inconclusive means small, poorly fitted or top-dose-only effect; inactive means flat fitted curve, though single readings scatter.

experiment: qHTS of Nrf2 Activators; details: AREc32 ARE-luciferase reporter (MCF7-derived line), luminescence, 24 h; series mostly up to 46.1 µM; activation: at the top concentration; further: nearly all actives have a fitted effect of over 65% in size; on activation: % of control where 0% means no effect
Outline: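 Nrf2 activation is followed as ARE-luciferase induction in the AREc32 line after one day of compound treatment; luminescence is read with Steady-Glo.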
Potency means the concentration at half of the fitted maximal effect.

| SMILES | activation | Potency |
| --- | --- | --- |
| CCSc1nnc(-c2cc3c(s2)-c2ccccc2CC3)o1 |  | 12.6 µM (active) |
| O=C(Nc1nnc(-c2ccccc2F)s1)c1ccccc1F |  | 3.16 µM (active) |
| Cc1cccc(S(=O)(=O)c2cn(Cc3ccccc3)c3cc(N4CCOCC4)c(F)cc3c2=O)c1 | -1.05% (inactive) |  |
| CCC(C(=O)Nc1cc(OC)ccc1OC)n1c(=O)c(C(F)(F)F)nc2ccccc21 (centres undefined) | -0.375% (inactive) |  |
| Cc1c(Cl)cccc1NC(=O)c1noc2c1CCCC2 | 14.5% (inactive) |  |
| c1ccc(-c2ccnc3nc(-n4cccc4)nn23)cc1 |  | 12.6 µM (active) |
| CN(C)CCCn1c(-c2ccc(Cl)cc2)csc1=Nc1ccccc1 | -0.674% (inactive) |  |
| Cc1nnc(NC(=O)/C=C/c2ccco2)s1 |  | 3.55 µM (active) |
| O=C(CSc1nc(Nc2ccc(F)c(F)c2)c2ccccc2n1)c1ccc(Cl)cc1 | 4.26% (inactive) |  |
| Cc1cccc(NC(c2cccc(F)c2)c2ccc3ccc(C)nc3c2O)n1 (centres undefined) | 14.1% (inactive) |  |
| Cc1cc(NCc2ccco2)n2c(nc3ccccc32)c1C#N |  | 5.01 µM (active) |
| NC(=O)COC(=O)/C=C/c1ccc2ccccc2n1 |  | 15.8 µM (active) |
| O=c1[nH]nc(SCCS(=O)(=O)c2ccc(F)cc2)n1-c1ccccc1C(F)(F)F |  | 11.2 µM (active) |
| Cc1ccc(-c2nc(SCc3ccc(Br)cc3)n3[nH]c(=O)cc3n2)cc1 | 9.22% (inactive) |  |
| CCOCCCNC(=O)c1c(NC(=O)Cc2coc3ccc(C)cc23)sc2c1CCC2 | 0.518% (inactive) |  |
| COc1ccc(C(=O)Nc2onc3c2CCCC3)cc1 | -0.816% (inactive) |  |
| Cc1c(CCNC(=O)c2ccc(C(F)(F)F)cc2)sc2nc(-c3ccc(F)cc3)nn12 | 0.42% (inactive) |  |
| Cc1cc(C)c(-c2n[nH]c3c2C(c2ccccc2F)N(CCO)C3=O)c(O)c1 (centres undefined) | 3.93% (inactive) |  |
| CCOc1cc(NC(=O)CCl)c(OCC)cc1NC(C)=O |  | 14.1 µM (active) |
| Cc1ccccc1CNC(=O)CCCn1nc(C)c2sc3ccccc3c2c1=O | -0.165% (inactive) |  |
| CCN(CC)c1cc(NC2CCCCC2)c2c3c(onc13)-c1ccccc1C2=O | 0.327% (inactive) |  |
| O=C(c1ccc(F)cc1)n1c(=S)nc2ccccn21 |  | 2.51 µM (active) |
| O=[N+]([O-])c1cccc(C=NN=Cc2ccccc2O)c1 |  | 10 µM (active) |
| Cc1cccc(NC(=O)Cn2nc(-c3ccc(Cl)cc3)c3ccccc3c2=O)c1 | 3.27% (inactive) |  |
| CCC(=O)Nc1cccc(-c2nc3cc(C)ccc3o2)c1 | 8.65% (inactive) |  |

| SMILES | activation | Potency |
| --- | --- | --- |
| O=C1/C(=C/c2cccs2)CCc2ccccc21 |  | 11.2 µM (active) |
| N#Cc1ccc(C2N=C(c3ccccc3)NO2)cc1 (centres undefined) | 13.3% (inactive) |  |
| O=C(c1c(F)cccc1Cl)N1CCN(S(=O)(=O)c2ccc3c(c2)OCCCO3)CC1 | 1.87% (inactive) |  |
| Cc1ccc(-c2csc(C(C#N)=C(O)CN3CCN(C(=O)c4ccco4)CC3)n2)cc1 | 1.52% (inactive) |  |
| O=C(Nc1ccccc1F)c1ccccc1-c1ccc(C(F)(F)F)cc1 | -0.545% (inactive) |  |
| CC(C)c1ccc(C2CC(=O)N3CN(C4CCCCC4)CSC3=C2C#N)cc1 (centres undefined) | 0.802% (inactive) |  |
| O=C(N/N=C/c1cccc([N+](=O)[O-])c1)c1ccncc1 |  | 12.6 µM (active) |
| COc1cccc(C(=O)NCc2ccc3c(c2)CCN3C(=O)c2ccncc2)c1 | 1.13% (inactive) |  |
| CC(C)(C)OC(=O)N1CCC(c2c(C(=O)NCCc3ccsc3)cnn2-c2ccc(F)cc2F)CC1 | 3.21% (inactive) |  |
| Cc1ccc(Cc2nc3ccccc3nc2SCC(=O)Nc2cccc(C(F)(F)F)c2)cc1 | 0.184% (inactive) |  |
| Cc1nc2ccc(S(=O)(=O)NC(C(=O)NCc3ccccc3Cl)C(C)C)cc2s1 (centres undefined) | 0.669% (inactive) |  |
| O=C(CN1C(=O)COc2ccccc21)Nc1ccc(F)cc1 |  | 12.6 µM (active) |
| COCOc1cc(O)c(C(=O)/C=C/c2ccc(OCOC)c(OCOC)c2)c(OCOC)c1 | 10.4% (inactive) |  |
| Cc1ccccc1CNC(=O)Cn1c(C)c2cnn(-c3ccccc3)c(=O)c2c1C | 3.21% (inactive) |  |
| CCOC(=O)c1ccc2c(c1)N(Cc1cccc(OC)c1)C(=O)c1ccccc1S2(=O)=O | 5.65% (inactive) |  |
| COc1ccccc1NC(=O)c1cc(S(=O)(=O)NCCc2ccccc2)ccc1F | -0.532% (inactive) |  |
| CCOc1ccccc1C(=O)Nc1ccc2c(c1)N(C)C(=O)c1ccccc1S2 | 0.563% (inactive) |  |
| Cc1csc2nc(COc3ccc(NC(=O)COc4ccccc4)cc3)cc(=O)n12 | -0.0829% (inactive) |  |
| Cc1ccc2c(N)c(C(=O)c3ccccc3)sc2n1 |  | 8.91 µM (active) |
| CSc1ccccc1NC(=O)CCS(=O)(=O)c1nc(-c2cccs2)cc(C(F)(F)F)n1 | 0.415% (inactive) |  |
| COc1cc(Cl)c(NC(=O)CC(C)S(=O)(=O)c2cc3c(cc2C)NC(=O)CO3)c(OC)c1 (centres undefined) | 3.6% (inactive) |  |
| CCCCC1S/C(=N/N=C/c2cccs2)NC1=O (centres undefined) | 2.71% [at 9.22 µM] (inactive) |  |
| Cc1cc(NC(=O)c2ccc(-c3ccc(Cl)cc3)o2)cc(-c2nc3ncccc3o2)c1O | 0.209% (inactive) |  |
| O=[N+]([O-])c1ccc2oc(-c3cccc(O)c3)nc2c1 |  | 6.31 µM (active) |
| COc1ccc(OCCCC(=O)OC(C)C(=O)Nc2ccccc2[N+](=O)[O-])cc1 (centres undefined) | 0.218% (inactive) |  |

| SMILES | activation | Potency |
| --- | --- | --- |
| O=C(COc1ccccc1F)Nc1ccc(C(=O)OCc2cc(=O)n3nc(C4CC4)sc3n2)cc1 | 0.695% (inactive) |  |
| N#CC(=C1CCCC1)c1nc(-c2ccc(Cl)cc2)cs1 | 2.56% (inactive) |  |
| Fc1cccc(-n2ncc3c2ncn2nc(-c4ccccc4Cl)nc32)c1 | 8.11% (inactive) |  |
| CC(=O)c1cccc(NC(=O)CSc2nc3c(c(=O)[nH]2)CCC3)c1 | -0.0762% (inactive) |  |
| CCOc1cc(NC(=O)c2ccccc2C(=O)O)c(OCC)cc1NC(=O)c1ccccc1F | 4.13% (inactive) |  |
| O=C(Nc1cc(-c2nc3ccccc3o2)ccc1Cl)c1cc([N+](=O)[O-])ccc1N1CCOCC1 | -0.97% (inactive) |  |
| O=C(Nc1nc2c(s1)CCCC2)c1ccccc1F | -0.692% (inactive) |  |
| CN(C)C(=O)CSc1n[nH]c(-c2ccco2)n1 | 0.332% (inactive) |  |
| CC(=O)c1ccc(NC(=O)CSc2c(C(C)C)cnc3c2c(=O)n(C)c(=O)n3C)cc1 | -0.575% (inactive) |  |
| O=C(Nc1c(-c2ccc(F)cc2)nc2ccccn12)c1cccc(F)c1 | 0.635% (inactive) |  |
| COc1cccc(N2CC(NC(=O)/C=C\c3ccccc3)CC2=O)c1 (centres undefined) | 0.229% (inactive) |  |
| Cc1c(CNC(C)c2ccccc2)c(C(=O)O)c(C)n1Cc1c(F)cccc1Cl (centres undefined) | 0.867% (inactive) |  |
| CC(=O)c1cccc(NC(=O)c2nc(-c3ccccc3)n(-c3cccc(C)c3)n2)c1 | 4.2% (inactive) |  |
| CCc1nn(CC(=O)NCC(C)c2ccccc2)c(=O)c2cc3occc3n12 (centres undefined) | 3.24% (inactive) |  |
| COc1cc(NC(=O)c2cc(C3CC3)nc3c2c(C)nn3-c2ccccc2)cc(OC)c1 | 0.696% (inactive) |  |
| O=C(c1cnc(Cl)c(Cl)c1)N1CCN(S(=O)(=O)c2ccc(F)cc2)CC1 | 0.398% (inactive) |  |
| O=C(c1ccc(F)cc1)N1CCCC(C(=O)N2CCCCC2)C1 (centres undefined) | -0.854% (inactive) |  |
| CCc1cccc(NC(=O)COC(=O)c2cc(=O)c3ccccc3o2)c1 |  | 14.1 µM (active) |
| CCOCC(=O)Nc1cc(OC)c(Cl)cc1OC | -0.102% (inactive) |  |
| COc1ccc(Cc2nnc(SCC(=O)c3cccc([N+](=O)[O-])c3)n2C)cc1 | 0.136% (inactive) |  |
| Cc1cccc(C(=O)Nc2ccc(-c3nc4ncccc4o3)cc2C)c1 | 0.321% (inactive) |  |
| S=c1[nH]nc(/C=C/c2ccccc2)o1 | -1.05% (inactive) |  |
| CCc1cc2c(cc(C(=O)OC)n2Cc2nc(-c3ccc(C)cc3)oc2C)s1 | -0.393% (inactive) |  |
| Cc1csc(NC(=O)C2CCN(S(=O)(=O)c3ccccc3)CC2)n1 | -0.396% (inactive) |  |
